Reference: PubChem BioAssay AID1346428 (National Center for Advancing Translational Sciences (NCATS), 2018)
Hit rate of the full screen: of about 48,000 compounds, about 1,200 (2.5%) were called active. Another 2% or so got no clear call; they are omitted.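 The calls were made as follows: active = activation of at least 60% and not above a set upper limit (about 1 call in 100 departs from these limits); inconclusive = activation of 40% to 60%, or above that upper limit; inactive = activation under 40%.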 The sample as a whole holds a higher share of actives than the screen did.

biological target: Probable G-protein coupled receptor 32 (Homo sapiens) (UniProt O75388); assay: qHTS for Agonists of Human Resolvin D1 Receptor DRV1; details: CHO-K1 GPR32 beta-arrestin PathHunter luminescence, 90 min; at 76.9 µM; active compounds read high; zero percent set by DMSO-only wells
Sequence (O75388 whole entry, looked up): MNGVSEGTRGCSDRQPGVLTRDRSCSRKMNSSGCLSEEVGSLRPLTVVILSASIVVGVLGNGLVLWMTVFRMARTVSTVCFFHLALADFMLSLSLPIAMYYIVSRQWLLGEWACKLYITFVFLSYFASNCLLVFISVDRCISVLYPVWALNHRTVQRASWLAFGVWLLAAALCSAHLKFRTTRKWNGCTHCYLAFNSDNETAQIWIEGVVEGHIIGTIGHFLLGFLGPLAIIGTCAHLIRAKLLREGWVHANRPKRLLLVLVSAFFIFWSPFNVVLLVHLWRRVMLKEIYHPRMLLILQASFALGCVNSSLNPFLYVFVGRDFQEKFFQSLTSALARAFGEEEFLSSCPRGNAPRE
Excerpt: Endogenous resolution of inflammation is known to be transduced through various GPCRs and their natural mediators of lipid nature. Resolvin D1 (RvD1) is one of the active players in resolution of acute inflammation through regulation of anti-inflammatory pathways; it is known to enhance phagocytosis of human macrophages, limits neutrophils infiltration, etc. […] The search for GPR32-activating small molecules with anti-inflammatory effects similar to its natural omega-3 derivative ligand in order to use them as research tools for further studies of inflammation and its resolution was the goal of this screening project. For primary screening assay, we used CHO-K1 GPR32 beta-arrestin cell line (DiscoveRx, #93-0321C2A) and the PathHunter(R) beta-Arrestin Assay (DiscoveRx) which measures recruitment of beta-arrestin to the GPR32 and generates chemiluminescent signal. These engineered cells stably transfected with GPR32 co-express GPR32-fused small 42-amino acid fragment of beta-Gal called ProLinktrade mark, and […] -tagged beta-Arrestin fusion protein. When GPR32 is activated by a ligand, it stimulates binding of beta -Arrestin to ProLink-tagged GPR32, and two parts of beta-Gal complement forming a functional enzyme. Upon substrate (PathHunter(R) Detection reagent) addition, beta-Gal hydrolyzes it and generates a chemiluminescent signal.
The cells were thawed and plated in thawing media containing F-12 HAM (Invitrogen, #11765-054), 10% FBS (Invitrogen, #10082), 1x Glutamine, and 1x Pen/Strep onto the 175-mm flask for 24 hours. Then, thawing media was replaced with Growth media which contains 800microg/mL Geneticin (Invitrogen, #10131) and 300microg/mL Hygromycin B (Invitrogen, #10687) in addition to described above. For the assay, the cells were harvested at ~80% confluent stage with Cell Dissociation buffer (Gibco, #13151), and seeded at 2,500 cells/ 3microL/well in assay media (PathHunter(R) Cell Plating Reagent, DiscoverX, #93-0563R1B) using MultiDrop Combi dispenser (Thermo Scientific, Logan, UT) onto white solid bottom tissue culture-treated 1536-well plates (Greiner # 789173-F) and allowed to attach overnight at 37 degrees C, 95% humidity, 5% CO2, . Next, 23nL/well of compound solutions in DMSO were added with a Pin Tool (Kalypsis, San Diego, CA) to the assay plates. As the basal control (EC0), 23 nL/well of DMSO was used on each plate. The cells were incubated in the presence of compounds or DMSO for 90 minutes at 37 degrees C, 5% CO2. Subsequently, 1.5microL/well of PathHunter(R) Detection Reagent prepared per the manufacturer's instructions was added to the assay plates with BioRAPTR FRDtrade mark dispenser (Beckman Coulter, San Francisco, CA) and incubated for 1 hour at ambient temperature prior to the measurement of the luminescent signal on ViewLux(R) uHTS Microplate Imager (Perkin Elmer, Waltham, MA).

SMILES | activation
Cc1ccccc1C(=O)NCc1nc(-c2ccc(Cl)cc2)no1 | -2.46% (inactive)
COC(=O)c1ccc2c(c1)N(CC(=O)Nc1ccc(C)c(C)c1)C(=O)c1ccccc1S2 | -13.7% (inactive)
CSc1ccccc1-c1nnc(NC(=O)c2ccc3c(c2)OCCO3)o1 | -21.8% (inactive)
CCN(C(=O)Cn1c(=O)nc(-c2ccccc2)c2cc(Cl)ccc21)c1cccc(C)c1 | -7.41% (inactive)
CCOc1ccc(-c2n[nH]c3c2C(c2ccccc2OC)N(c2ccc(Br)cc2)C3=O)cc1 (centres undefined) | -5.97% (inactive)
Cc1cccc(N2CCN(C(=O)c3cnc(N4CCCC4)nc3C)CC2)c1C | 36.6% (inactive)
COc1cccc(NC(=O)C2CCN(c3cc(C)nc4c(-c5ccc(Cl)cc5)c(C)nn34)CC2)c1 | -2.14% (inactive)
CCOC(=O)C1CCCN(CC(=O)Nc2cc(C)c3c(=O)oc4ccccc4c3n2)C1 (centres undefined) | -11.1% (inactive)
Cc1ccc(Cl)cc1N1CCN(S(=O)(=O)c2cc3[nH]c(=O)c(=O)[nH]c3cc2C)CC1 | 97% (active)
Cc1cc(C)cc(OC(C)C(=O)Nc2nc3c(s2)CCCC3)c1 (centres undefined) | -14.5% (inactive)
Cc1ccc(Cl)cc1NC(=O)/C(C#N)=C\c1cn(Cc2ccc(F)cc2)c2ccccc12 | 7.85% (inactive)
CCn1cc(C(=O)OCC(=O)Nc2cc(C)cc(C)c2)c(=O)c2ccc(C)nc21 | 20.2% (inactive)
O=C(Nc1ccc(O)c(-c2nc3ccccc3o2)c1)c1ccc(-c2cccc(Cl)c2)o1 | 10.7% (inactive)
CC(C)Cn1c(=O)c2ccccc2n2c(-c3cccc(Cl)c3)nnc12 | -0.202% (inactive)
Cc1ccc(C)c(S(=O)(=O)n2nc(C)c(S(=O)(=O)N3CCC(C)CC3)c2C)c1 | -11.2% (inactive)
Cn1c(=O)c2c(SCC(=O)NCC3CCCO3)nc(-c3ccccc3F)nc2n(C)c1=O (centres undefined) | -4.7% (inactive)
Cc1ccccc1Cn1nc(C)c(NC(=O)c2cc(-c3ccc(F)cc3)on2)c1C | 6.09% (inactive)
COc1ccc(-c2noc(CSc3nc4ccc(C)cc4[nH]3)n2)cc1 | 23.5% (inactive)
CCCCCCc1ccc(O)cc1O | 89.2% (active)
COc1cccc(CNC(=O)CCc2nc(-c3ccc(C)cc3)no2)c1 | 92.5% (active)
O=C(OCc1ccccc1)c1ccc(O)cc1 | 68.1% (active)
O=C(CCS(=O)(=O)c1cc(Br)cc2c1N(C(=O)C1CC1)CC2)Nc1ccc(C(F)(F)F)cc1 | -8.56% (inactive)
Cc1ccccc1OCc1ccc(-c2nc(C#N)c(N3CCCCC3)o2)o1 | -28.2% (inactive)
COc1ccc(NC(=O)CCCN2C(=O)CCn3nc(-c4cn(C)c5ccccc45)cc32)cc1OC | 17.2% (inactive)
COC(=O)c1cc(S(=O)(=O)N2CCN(c3cc(Cl)ccc3C)CC2)c[nH]1 | 13.7% (inactive)
Cc1ccccc1CNC(=O)Cn1c(C)c2cnn(-c3ccccc3)c(=O)c2c1C | -12.3% (inactive)
COc1cc(CNCCSc2nnnn2C)ccc1OCc1ccc(Cl)cc1Cl | 60% (active)

SMILES | activation
CCc1nc2ccc(C(=O)N3CCN(c4cccc(Cl)c4)CC3)cc2nc1CC | -29.3% (inactive)
CC(C)(C)c1ccc(S(=O)(=O)Nc2ccc(O)c(Sc3nc4ccccc4s3)c2)cc1 | 2.42% (inactive)
COc1ccc2c(c1)c(N1CCCC1=O)c(C(=O)Nc1ccc(OC)c(Cl)c1)n2C | 3.27% (inactive)
COc1ccc(C)cc1Nc1nc2ccccc2c2nnc(C)n12 | 9.83% (inactive)
Cn1nnnc1SCCNCc1ccc(Cl)c(Cl)c1 | -5.94% (inactive)
CCCCn1cc(S(=O)(=O)c2ccc(OCC)cc2)c(=O)c2cc(OC)c(OC)cc21 | -26% (inactive)
CCOC(=O)C(Cc1ccccc1)NC(=O)CCc1c(C)nc2c(c(C)nn2-c2ccc(C)c(C)c2)c1C (centres undefined) | -3.74% (inactive)
Cc1cc(Nc2cccc(C(F)(F)F)c2)nc2ccc(NC(=O)c3ccc(=O)[nH]c3)cc12 | 112% (active)
O=C(COCc1cc(-c2ccc3c(c2)OCO3)on1)N1CCN(c2cccc(Cl)c2)CC1 | -10.3% (inactive)
CCc1nn(CCCN2CCN(c3cccc(Cl)c3)CC2)c(=O)n1CCOc1ccccc1 | 89.4% (active)
CCC(=O)N1CCc2cc(S(=O)(=O)NC(Cc3ccccc3)C(=O)NCc3ccc(C)cc3)ccc21 (centres undefined) | -14.4% (inactive)
O=C(CSc1ncc(-c2ccccc2)[nH]1)Nc1ccc(F)cc1F | -23.6% (inactive)
O=C(CSc1ncc(CO)n1Cc1ccc(F)cc1)NCc1ccco1 | 7.63% (inactive)
COc1cccc(CNC(=O)Cc2csc3nc(-c4ccccc4)cn23)c1 | -4.88% (inactive)
CCOc1ccc(CCNC(=O)c2csc3c2CCCCC3)cc1 | 3.74% (inactive)
CCOC(=O)c1c(NC(=O)COc2cc(C)ccc2C(C)C)sc(C)c1C | -11% (inactive)
Cc1cccc(NC(=O)CSc2ncc(-c3ccccc3)[nH]2)c1C | 93% (active)
Cc1ccc(C)c(N2CCN(CCCNC(=O)Nc3ccc(Cl)cc3)CC2)c1 | 37.2% (inactive)
O=C(CSc1n[nH]c(-c2ccccc2)n1)N1CCCCC1 | 7.63% (inactive)
CC(C)c1ccc(S(=O)(=O)Nc2ccc(O)c(Sc3nc4ccccc4s3)c2)cc1 | 70.6% (active)
Cc1ccccc1NC(=O)Cn1cc(C(=O)c2cccs2)c2ccccc21 | -6.21% (inactive)
Cn1c(C(=O)Nc2cccc(C(F)(F)F)c2)cc2c(=O)n3ccccc3nc21 | 4.29% (inactive)
CCOc1cccc(NC(=O)CSc2ncc(-c3ccc(Cl)cc3)[nH]2)c1 | -15.1% (inactive)
CCCS(=O)(=O)N1CCC(n2c(C(F)(F)F)nc3cccnc32)CC1 | -3.95% (inactive)
CC1CCCN(Cc2c(O)ccc3c(=O)c(Oc4ccc(C(C)(C)C)cc4)c(C(F)(F)F)oc23)C1 (centres undefined) | 64.7% (active)
Cc1cccc(Nc2cc(C)nc(-n3nc(C)cc3C)n2)c1 | -20.8% (inactive)
CCOC(=O)c1ccc(NC(=O)C2CCN(S(=O)(=O)c3ccc4c(c3)CCCC(=O)N4)CC2)cc1 | 68.9% (active)
